Molecules are shown by their SMILES. “And” between values parts separate entries of the source, which are not always exact repeats. Identical values can stand only once. About 5,500 (1.4%) of roughly 400,000 compounds were called active. Another 9% or so got no clear call; they are omitted. The list comes from a sample in which actives are over-represented; it also holds similar structures and randomly drawn compounds. A number with no mark means an inactive call. The call rests on the fitted dose curve; in most records, active means well fitted cell-killing curve with a large enough effect; inconclusive means small, poorly fitted or top-dose-only effect, or effect the other way; inactive means flat fitted curve, though single readings scatter.
On the % scale 0 is the no-effect control and ±100 the full control effect; potency means the concentration at half of the fitted maximal effect.

The nature of this assay: qHTS assay for MDR1-selective chemotherapeutics: Primary screen using the parental adenocarcinoma cell KB-3-1. Further: nearly all actives have a fitted effect of over 60% in size. As to conditions: KB-3-1 viability, CellTiter-Glo ATP luminescence, 72 h; series mostly up to 46.1 µM; activity change, negative = cytotoxic: at the top concentration. The method, boiled down: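 Cytotoxicity measured as CellTiter-Glo luminescence after 72 h at 37 C. Compound titrations were pinned onto drug-naive KB-3-1 parental adenocarcinoma cells grown in DMEM with 10% FBS, and normalized data fitted to concentration-response curves.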
In general terms: In qHTS, concentration-response curves come from the screen itself.
Turning to `Cc1ccc(CNC(=O)CSc2c(C)cnc3c2c(=O)n(C)c(=O)n3C)cc1`, the “activity change, negative = cytotoxic” value is 7.68%.
For `CCC(Oc1ccccc1)C(=O)OCC(=O)Nc1c(C)nn(-c2ccccc2)c1C` (centres undefined), the “activity change, negative = cytotoxic” value was -0.205%.
Take `Cc1ccc(C)c(S(=O)(=O)N2CCN(c3ncnc4sccc34)CC2)c1`: the Potency is 9.2 µM (active).
Still for that read-out and setting: with `Cc1c(-c2nsc(NC(=O)c3cccc(Cl)c3)n2)nnn1-c1ccccc1C(F)(F)F` the figure was 23.1 µM (active).
Consider `CCN(C(=O)c1sc2cc(OC)ccc2c1Cl)c1ccccc1`, for which the Potency is 20.6 µM (active).
For the compound `N#C/C=C/N1CCN(Cc2ccc3c(c2)OCO3)CC1`, the “activity change, negative = cytotoxic” value is 16%.
`CC1CN(C(=O)N2CCC(C(=O)NCc3ccco3)CC2)c2cc(Cl)ccc2O1` (centres undefined): the “activity change, negative = cytotoxic” value is -3.94%.
Take `COc1ccc(Cc2nc3ccc(C(=O)NCc4ccccc4Cl)cc3o2)cc1`: the “activity change, negative = cytotoxic” value was -13.2%.
The same measure, in the same setting: with `CCOc1ccc(CNC(=O)c2cc(-c3ccc(Cl)s3)nc3ccccc23)cc1` the figure was 7.73%; with `COc1ccccc1NC(=O)CN1C(=O)c2ccccc2Sc2ccc(C(=O)N3CCCC3)cc21`, 9.84%.
As to `CCCC1=Nc2cc(C(=O)NCCN3CCCC3)ccc2Sc2ccccc21`, the “activity change, negative = cytotoxic” value was -6.09%.
In the case of `O=C(NNS(=O)(=O)c1ccc(F)cc1)c1ccc([N+](=O)[O-])cc1Cl`, the “activity change, negative = cytotoxic” value was -17%.
Still for that read-out and setting: under `N#Cc1nc(/C=C/c2ccc(F)cc2)oc1NCc1ccc(F)cc1` stands 2.53%; under `CC(OC(=O)CN1C(=O)c2ccccc2C1=O)C(=O)c1ccccc1` (centres undefined), 7.26%.
The same measure, in the same setting: with `O=C(Nc1ccc2nc(SCCOc3ccccc3)sc2c1)c1ccco1` the figure was 4.12%; with `CCOC(=O)C1=CC[C@@H](c2ccccc2)N(S(=O)(=O)c2ccc(C)cc2)[C@H]1c1ccc(CC)cc1`, -1.65%.
In the case of `CCc1ccccc1OCCSc1nc(-c2cccs2)nc2cc(=O)[nH]n12`, the “activity change, negative = cytotoxic” value was -16.6%.
`COc1cc(C2c3cc4c(cc3C(O)C3COC(=O)C23)OCO4)cc(OC)c1OC` (centres undefined): the Potency was 146 nM (active) and 164 nM (active).
As for `Cn1nc(C(F)(F)F)c(C(=O)Nc2cccc(C(F)(F)F)c2)c1SCc1ccc(Cl)cc1`, the Potency is 16.4 µM (active).
`Cc1ccccc1-c1nc2cc(NC(=O)c3cccc(OCCC(C)C)c3)ccc2o1`: the “activity change, negative = cytotoxic” value is 0%.
The same measure, in the same setting: with `CC(=O)c1sc(N2C(=O)c3oc4ccccc4c(=O)c3C2c2ccc(C)cc2)nc1C` (centres undefined) the figure was -14.2%.
The same measure, in the same setting: under `O=C(CNS(=O)(=O)c1cccs1)N1CCN(c2ccccc2Cl)CC1` stands 5.47%; under `CCOc1ccc(NC(=O)C(CC(C)C)N2Cc3ccccc3C2=O)cc1` (centres undefined), -18.3%.
With `CCOc1ccc(NC(=O)CCC(=O)N2CC(C)Oc3ccc(C)cc32)cc1` (centres undefined), the “activity change, negative = cytotoxic” value is -8.02%.
Regarding `O=C(/C=C/c1ccc(Cl)cc1)N1CCN(c2ccccc2[N+](=O)[O-])CC1`, the “activity change, negative = cytotoxic” value is 6.08%.
On the same count and under the same terms, under `COc1cccc(CNC(=O)Cc2csc3nc(-c4ccccc4)cn23)c1` stands -0.279%; under `Cc1cc(NC(=O)COc2ccccc2C#N)no1`, 4.1%; under `CCOc1ccc(/C=C(\C#N)c2nc3ccccc3c(=O)[nH]2)cc1OC`, 8.7%.
On the same count and under the same terms, under `CCOC(=O)c1c(C)oc2nc(C)nc(N(CC(C)C)CC(C)C)c12` stands 3.41%.
With `COc1ccc(C(C#N)=C2C=CC(=NO)c3ccccc32)cc1`, the Potency is 0.82 µM (active).
Take `CCOc1ccc(Br)cc1S(=O)(=O)N1CCC(C(=O)O)CC1`: the “activity change, negative = cytotoxic” value was -15.3%.
`COc1ccc(NC(=O)C(c2ccccc2)N2Cc3ccccc3C2=O)cc1` (centres undefined): the “activity change, negative = cytotoxic” value is 11.2%.
Still for that read-out and setting: with `COCCn1nnnc1C(c1cc2ccc(OC)cc2[nH]c1=O)N1CCc2ccccc2C1` (centres undefined) the figure was 0.603%.
Still for that read-out and setting: with `COc1cc(C2CC(=O)Oc3cc(OC)c(OC)c(OC)c32)cc(OC)c1OC` (centres undefined) the figure was 0%.
For the compound `CCc1ccccc1OCC(=O)Nc1ccc(C)c(S(=O)(=O)N2CCCCCC2)c1`, the Potency was 18.4 µM (active).
As for `O=C(NN=Cc1ccccc1O)NN=Cc1ccccc1O`, the Potency was 14.6 µM (active).
As for `CCOC(=O)c1cc2occc2n1CC(=O)N1CCN(C(=O)c2ccco2)CC1`, the “activity change, negative = cytotoxic” value is 1.25%.
Still for that read-out and setting: under `Cc1ccc(C(=O)Nc2ccc3[nH]c(=O)c(=O)[nH]c3c2)cc1` stands 11.4%; under `Cc1ccc2nc(NC(=O)c3nc(SCc4ccccc4F)ncc3Cl)sc2c1`, 4.47%.
For `CCCn1c(=N)c(C(=O)NCc2ccccc2)cc2c(=O)n3cccc(C)c3nc21`, the “activity change, negative = cytotoxic” value is 2.22%.
With `COc1ccc(Cl)cc1NC(=O)CSc1nc(-c2cccs2)cc(C(F)(F)F)n1`, the “activity change, negative = cytotoxic” value was -13.2%.
On to `CCOc1ccc(N(CC(=O)OC)S(=O)(=O)c2c(C)noc2C)cc1`, for which the “activity change, negative = cytotoxic” value was 7.88%.
For the compound `O=C1CC(c2nnc(Cc3ccc(Cl)cc3)o2)CN1c1ccccc1` (centres undefined), the “activity change, negative = cytotoxic” value is 0.612%.
On to `COc1ccc(CCNC(=O)c2ccc(-n3c(C)cc4c3CCCC4)cc2)cc1OC`, for which the “activity change, negative = cytotoxic” value was 2.17%.
In the case of `O=C(Oc1ccc(-c2nc(-c3ccccn3)no2)cc1)c1ccccc1`, the Potency is 7.31 µM (active).
As to `CCCOc1ccc(-c2cccc(NS(=O)(=O)c3ccccc3)c2)nn1`, the “activity change, negative = cytotoxic” value was -16.5%.
With `CCOc1ccc2nc(N3CCCC(C(=O)Nc4cc(C)ccc4C)C3)sc2c1` (centres undefined), the “activity change, negative = cytotoxic” value is -4.09%.
On to `COc1ccccc1NC(=O)c1cc(Cl)nnc1Cl`, for which the Potency is 23.1 µM (active).
Take `COc1cccc(C(=O)Nc2ccc(N3CCN(C(=O)c4ccco4)CC3)cc2)c1`: the Potency is 4.61 µM (active).

The values above are taken from PubChem BioAssay AID1347075 (National Center for Advancing Translational Sciences (NCATS), 2019).
